Holding throughout (test): DAPPL (digital affinity profiling via proximity ligation, sequencing); 10 mM Tris-HCl pH 7.5, 50 mM NaCl, 1 mM DTT, 4% glycerol, room temperature, 30 min; GST-TFs on glutathione beads, 16-mer random dsDNA library, 0.1% formaldehyde crosslink after washing; high values mean tight binding
Conditions in all cases: protein: recombinant; tags: N-terminal GST; dsDNA, one strand shown

One test concerns the target T1, FLI1 (Homo sapiens, UniProt Q01543 1-452).
T1 sequence: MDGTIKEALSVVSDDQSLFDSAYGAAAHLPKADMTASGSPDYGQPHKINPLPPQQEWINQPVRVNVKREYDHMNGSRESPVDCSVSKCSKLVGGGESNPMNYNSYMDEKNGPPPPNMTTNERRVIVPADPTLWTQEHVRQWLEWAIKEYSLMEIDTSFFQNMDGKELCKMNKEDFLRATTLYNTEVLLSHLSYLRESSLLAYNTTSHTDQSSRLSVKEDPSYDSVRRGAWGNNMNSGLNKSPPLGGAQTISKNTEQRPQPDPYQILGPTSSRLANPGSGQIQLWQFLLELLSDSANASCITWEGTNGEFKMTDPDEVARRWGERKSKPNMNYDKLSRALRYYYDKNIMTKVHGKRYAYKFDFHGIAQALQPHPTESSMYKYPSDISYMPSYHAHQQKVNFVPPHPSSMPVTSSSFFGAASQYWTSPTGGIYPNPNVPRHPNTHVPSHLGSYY
A digest of the protocol: (§1)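 A tag-only sample was pooled with DNA-barcoded human transcription factors that had been expressed in yeast as GST fusions and captured on glutathione beads. The pools were incubated for 30 min at room temperature with 200 nmole of a random double-stranded 16-mer DNA library in Tris/NaCl/DTT/glycerol buffer, then washed, crosslinked with 0.1% formaldehyde, proximity-ligated (BsaI/T4 ligase, 1 h, 37 °C), PCR-amplified and sequenced on an Illumina NextSeq500. Binding signal is each hexamer's read frequency for a factor divided by its frequency for the tag-only sample.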

Another test deals with T2, ELK1 (Homo sapiens, UniProt P19419 1-428).
T2 sequence: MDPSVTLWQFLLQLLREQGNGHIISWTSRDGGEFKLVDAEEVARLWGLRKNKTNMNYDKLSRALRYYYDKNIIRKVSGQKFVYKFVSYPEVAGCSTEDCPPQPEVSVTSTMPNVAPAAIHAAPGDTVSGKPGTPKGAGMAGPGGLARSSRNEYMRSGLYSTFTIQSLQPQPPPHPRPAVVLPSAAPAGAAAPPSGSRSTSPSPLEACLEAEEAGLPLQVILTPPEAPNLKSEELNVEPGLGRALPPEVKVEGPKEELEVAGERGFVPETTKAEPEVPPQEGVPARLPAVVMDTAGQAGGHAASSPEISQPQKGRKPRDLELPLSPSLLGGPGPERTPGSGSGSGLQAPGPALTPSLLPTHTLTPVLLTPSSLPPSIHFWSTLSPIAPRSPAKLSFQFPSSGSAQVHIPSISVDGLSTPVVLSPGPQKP
A digest of the protocol: as §1

A further test has as its target T3, GABPA (Homo sapiens, UniProt Q06546 1-454).
T3 sequence: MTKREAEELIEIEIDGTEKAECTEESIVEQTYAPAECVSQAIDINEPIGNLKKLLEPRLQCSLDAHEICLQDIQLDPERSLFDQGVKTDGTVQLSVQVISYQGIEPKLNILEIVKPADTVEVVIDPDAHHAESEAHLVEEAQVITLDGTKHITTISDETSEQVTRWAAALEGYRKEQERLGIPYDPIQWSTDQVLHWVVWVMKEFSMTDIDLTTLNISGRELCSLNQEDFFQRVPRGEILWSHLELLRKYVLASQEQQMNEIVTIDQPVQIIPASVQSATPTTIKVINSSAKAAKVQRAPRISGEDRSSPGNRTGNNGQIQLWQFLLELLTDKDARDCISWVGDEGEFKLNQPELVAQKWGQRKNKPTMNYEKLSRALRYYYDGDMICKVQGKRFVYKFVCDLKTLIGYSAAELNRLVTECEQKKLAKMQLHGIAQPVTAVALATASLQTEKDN
A digest of the protocol: as §1

The next test has as its target T4, ERG (Homo sapiens, UniProt P11308 1-479).
T4 sequence: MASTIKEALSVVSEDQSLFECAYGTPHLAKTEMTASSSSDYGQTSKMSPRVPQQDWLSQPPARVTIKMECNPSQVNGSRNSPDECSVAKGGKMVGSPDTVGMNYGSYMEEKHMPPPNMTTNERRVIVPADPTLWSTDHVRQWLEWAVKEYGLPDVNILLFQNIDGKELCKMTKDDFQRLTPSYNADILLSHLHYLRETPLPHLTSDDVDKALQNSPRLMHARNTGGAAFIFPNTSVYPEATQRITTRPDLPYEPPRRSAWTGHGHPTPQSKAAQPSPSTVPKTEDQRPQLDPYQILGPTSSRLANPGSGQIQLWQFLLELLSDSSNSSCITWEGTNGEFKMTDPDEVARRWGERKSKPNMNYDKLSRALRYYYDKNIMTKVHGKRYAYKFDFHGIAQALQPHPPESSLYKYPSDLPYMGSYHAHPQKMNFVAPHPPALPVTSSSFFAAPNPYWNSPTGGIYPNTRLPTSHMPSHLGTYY
A digest of the protocol: as §1

The next test addresses ELF1 (Homo sapiens, UniProt P32519 1-619). A digest of the protocol: as §1
The target of a further test is T5, EHF (Homo sapiens, UniProt Q9NZC4 1-300).
T5 sequence: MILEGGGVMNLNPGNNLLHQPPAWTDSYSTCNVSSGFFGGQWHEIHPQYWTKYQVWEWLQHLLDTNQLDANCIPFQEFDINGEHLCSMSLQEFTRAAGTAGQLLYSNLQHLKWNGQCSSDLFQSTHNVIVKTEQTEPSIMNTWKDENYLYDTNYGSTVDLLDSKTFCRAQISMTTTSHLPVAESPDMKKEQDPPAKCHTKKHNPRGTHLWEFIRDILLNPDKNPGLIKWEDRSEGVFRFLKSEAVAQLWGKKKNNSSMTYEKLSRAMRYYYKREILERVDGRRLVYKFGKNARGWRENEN
A digest of the protocol:
as §1

A further test addresses SPI1 (Homo sapiens, UniProt P17947 1-270). A digest of the protocol:
as §1

A further test concerns the target SPIB (Homo sapiens, UniProt Q01892 1-262). A digest of the protocol:
as §1

A further test concerns the target T6, ELK3 (Homo sapiens, UniProt P41970 1-407).
T6 sequence: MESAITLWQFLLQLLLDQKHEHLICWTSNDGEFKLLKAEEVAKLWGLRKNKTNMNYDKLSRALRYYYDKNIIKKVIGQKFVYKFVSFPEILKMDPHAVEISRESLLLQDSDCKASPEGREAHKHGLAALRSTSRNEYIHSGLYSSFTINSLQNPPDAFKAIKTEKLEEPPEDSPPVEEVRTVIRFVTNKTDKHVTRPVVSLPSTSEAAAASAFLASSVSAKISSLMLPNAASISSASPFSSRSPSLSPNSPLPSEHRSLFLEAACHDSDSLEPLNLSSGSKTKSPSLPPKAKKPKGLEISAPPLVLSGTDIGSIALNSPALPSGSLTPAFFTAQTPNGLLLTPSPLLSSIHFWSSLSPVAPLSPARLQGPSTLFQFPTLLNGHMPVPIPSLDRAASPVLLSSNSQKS
A digest of the protocol: as §1

Chain of SPIB (Q01892 whole entry): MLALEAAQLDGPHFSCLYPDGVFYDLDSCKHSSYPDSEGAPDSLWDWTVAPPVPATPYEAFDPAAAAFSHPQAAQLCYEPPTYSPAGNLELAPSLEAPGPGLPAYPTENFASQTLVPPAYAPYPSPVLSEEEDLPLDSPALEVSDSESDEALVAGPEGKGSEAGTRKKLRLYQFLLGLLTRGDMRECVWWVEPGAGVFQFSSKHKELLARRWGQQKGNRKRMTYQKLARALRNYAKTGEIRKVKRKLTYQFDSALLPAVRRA
Chain of ELF1 (P32519 whole entry): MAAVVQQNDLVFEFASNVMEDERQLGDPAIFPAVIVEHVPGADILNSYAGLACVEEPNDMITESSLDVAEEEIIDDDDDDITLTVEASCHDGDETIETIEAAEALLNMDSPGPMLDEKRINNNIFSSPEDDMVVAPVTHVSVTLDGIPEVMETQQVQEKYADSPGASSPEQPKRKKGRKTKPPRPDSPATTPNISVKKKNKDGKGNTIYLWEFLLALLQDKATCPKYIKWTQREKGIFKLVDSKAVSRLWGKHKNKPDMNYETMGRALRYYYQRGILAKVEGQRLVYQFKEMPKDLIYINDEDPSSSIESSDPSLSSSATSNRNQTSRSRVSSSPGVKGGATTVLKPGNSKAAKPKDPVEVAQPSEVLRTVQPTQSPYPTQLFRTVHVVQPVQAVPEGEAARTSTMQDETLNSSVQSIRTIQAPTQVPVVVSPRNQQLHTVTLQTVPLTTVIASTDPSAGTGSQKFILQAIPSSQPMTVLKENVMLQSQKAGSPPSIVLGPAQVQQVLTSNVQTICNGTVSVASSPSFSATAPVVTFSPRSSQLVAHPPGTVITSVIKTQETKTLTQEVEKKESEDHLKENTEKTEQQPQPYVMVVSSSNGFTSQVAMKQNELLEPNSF

As for TTGTAT, the binding signal was 1.52 fold enrichment (6-mer frequency, TF over GST control) in the test with FLI1; 1.33 fold enrichment (6-mer frequency, TF over GST control) in the test with ELK1; 1.29 fold enrichment (6-mer frequency, TF over GST control) with GABPA; 1.31 fold enrichment (6-mer frequency, TF over GST control) in the test with ERG; 1.32 fold enrichment (6-mer frequency, TF over GST control) in the test with ELF1; 1.37 fold enrichment (6-mer frequency, TF over GST control) in the test with EHF. Further, the binding signal was 1.11 fold enrichment (6-mer frequency, TF over GST control) in the test with SPI1; 1.38 fold enrichment (6-mer frequency, TF over GST control) in the test with SPIB; 1.4 fold enrichment (6-mer frequency, TF over GST control) with ELK3.

Take TCTTGG: the binding signal with FLI1 was 1.44 fold enrichment (6-mer frequency, TF over GST control); with ELK1, 1.35 fold enrichment (6-mer frequency, TF over GST control); with GABPA, 1.52 fold enrichment (6-mer frequency, TF over GST control); with ERG it was 1.38 fold enrichment (6-mer frequency, TF over GST control); with ELF1, 1.28 fold enrichment (6-mer frequency, TF over GST control); in the test with EHF, 1.48 fold enrichment (6-mer frequency, TF over GST control). In addition, the binding signal is 1.35 fold enrichment (6-mer frequency, TF over GST control) with SPI1; 1.4 fold enrichment (6-mer frequency, TF over GST control) in the test with SPIB; 1.4 fold enrichment (6-mer frequency, TF over GST control) with ELK3.

Consider TCCCTC, for which the binding signal is 1.58 fold enrichment (6-mer frequency, TF over GST control) in the test with FLI1; 1.6 fold enrichment (6-mer frequency, TF over GST control) in the test with ELK1; 1.47 fold enrichment (6-mer frequency, TF over GST control) in the test with GABPA; 1.45 fold enrichment (6-mer frequency, TF over GST control) with ERG; 1.51 fold enrichment (6-mer frequency, TF over GST control) with ELF1; 1.48 fold enrichment (6-mer frequency, TF over GST control) with EHF. Moreover, the binding signal was 1.5 fold enrichment (6-mer frequency, TF over GST control) with SPI1; 1.58 fold enrichment (6-mer frequency, TF over GST control) in the test with SPIB; 1.47 fold enrichment (6-mer frequency, TF over GST control) with ELK3.

For CTCCCA, the binding signal is 1.47 fold enrichment (6-mer frequency, TF over GST control) with FLI1; 1.33 fold enrichment (6-mer frequency, TF over GST control) with ELK1; 1.45 fold enrichment (6-mer frequency, TF over GST control) in the test with GABPA; 1.38 fold enrichment (6-mer frequency, TF over GST control) with ERG; 1.41 fold enrichment (6-mer frequency, TF over GST control) in the test with ELF1; 1.39 fold enrichment (6-mer frequency, TF over GST control) in the test with EHF. The binding signal with SPI1 is 1.43 fold enrichment (6-mer frequency, TF over GST control); in the test with SPIB, 1.36 fold enrichment (6-mer frequency, TF over GST control); with ELK3, 1.34 fold enrichment (6-mer frequency, TF over GST control).

For TGAACT, the binding signal with FLI1 was 1.27 fold enrichment (6-mer frequency, TF over GST control); in the test with ELK1, 1.19 fold enrichment (6-mer frequency, TF over GST control); with GABPA, 1.33 fold enrichment (6-mer frequency, TF over GST control); with ERG, 1.32 fold enrichment (6-mer frequency, TF over GST control); in the test with ELF1, 1.2 fold enrichment (6-mer frequency, TF over GST control); with EHF it was 1.34 fold enrichment (6-mer frequency, TF over GST control). Further, the binding signal is 1.17 fold enrichment (6-mer frequency, TF over GST control) with SPI1; 1.25 fold enrichment (6-mer frequency, TF over GST control) with SPIB; 1.19 fold enrichment (6-mer frequency, TF over GST control) with ELK3.

On to TAGTTC, for which the binding signal is 1.47 fold enrichment (6-mer frequency, TF over GST control) with FLI1; 1.41 fold enrichment (6-mer frequency, TF over GST control) in the test with ELK1; 1.28 fold enrichment (6-mer frequency, TF over GST control) in the test with GABPA; 1.45 fold enrichment (6-mer frequency, TF over GST control) with ERG; 1.37 fold enrichment (6-mer frequency, TF over GST control) with ELF1; 1.3 fold enrichment (6-mer frequency, TF over GST control) in the test with EHF. Further, the binding signal with SPI1 is 1.43 fold enrichment (6-mer frequency, TF over GST control); in the test with SPIB, 1.51 fold enrichment (6-mer frequency, TF over GST control); in the test with ELK3 it was 1.15 fold enrichment (6-mer frequency, TF over GST control).

As to TAGCCC, the binding signal with FLI1 is 1.23 fold enrichment (6-mer frequency, TF over GST control); with ELK1, 1.18 fold enrichment (6-mer frequency, TF over GST control); in the test with GABPA, 1.12 fold enrichment (6-mer frequency, TF over GST control); with ERG, 1.12 fold enrichment (6-mer frequency, TF over GST control); with ELF1 it was 1.08 fold enrichment (6-mer frequency, TF over GST control); with EHF, 1.21 fold enrichment (6-mer frequency, TF over GST control). The binding signal with SPI1 is 1.13 fold enrichment (6-mer frequency, TF over GST control); with SPIB, 1.16 fold enrichment (6-mer frequency, TF over GST control); in the test with ELK3, 1.24 fold enrichment (6-mer frequency, TF over GST control).

For the origin of these results see paper PMC7862700, “An all-to-all approach to the identification of sequence-specific readers for epigenetic DNA modifications on cytosine”.
